# From PubChem BioAssay (NCATS)
# Records with an inconclusive call do not appear. Calls of active or inactive are those of the source. Unless noted, the rule behind the calls is not given here. Starred links: 1 amine or outer side, 2 acyl side, 3 side chain; linkers in the order of their positions; H or OH if unused. Positions of bridges follow the written chain, without caps; N, C: chain ends. Non-standard residues stand in square brackets, D forms with d. Residues, ends and D or L forms follow the SMILES beside them. *: point of attachment. X2 = NC1=C[C@@H](O)C[C@H]([C@H](N[*:1])C(=O)[*:2])N1; ΔAla(3-NHCONH2) = NC(=O)NC=C(N)C(=O)O; β3hOrn = NCCC[C@H](N)CC(=O)*; Dap = NC[C@H](N)C(=O)O
# Experiments:
# [1] = qHTS profiling for inhibitors of Plasmodium falciparum (3D7) proliferation (AID 743322);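 note: infected erythrocytes exposed to compound for 72 h before lysis; 100% = DMSO vehicle wells and 0% = 0.29 µM artemisinin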; details: P. falciparum 3D7 proliferation; at 28.7 µM (top of the series)
# In short: (§1)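 Parasite DNA was quantified by SYBR Green I fluorescence (ex 485, em 535 nm) after overnight lysis in saponin/Triton buffer at room temperature. Cultures at 0.3% parasitemia and 2.5% hematocrit were first exposed to compound for 72 h at 37 C; signals were normalised to artemisinin (0.29 uM) and vehicle wells.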
# [2] = qHTS profiling for inhibitors of Plasmodium falciparum (DD2) proliferation (AID 743323); details: lower = more inhibition; at 28.7 µM (top of the series)
# In short: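 SYBR Green fluorescence (ex 485, em 535 nm) of lysed cultures gives parasite DNA content; wells normalized to artemisinin (0.29 uM) and DMSO controls. Infected red cells: 0.3% parasitemia, 2.5% hematocrit, 72 h, 37 C.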
# [3] = qHTS profiling for inhibitors of Plasmodium falciparum (HB3) proliferation (AID 743324; active = well fitted curve in the direction sought with a large enough effect; an effect the other way counts as inactive or inconclusive;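 note: 100% = DMSO vehicle wells and 0% = artemisinin-treated control wells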); details: Plasmodium falciparum HB3 blood-stage proliferation; at 28.7 µM (top of the series)
# In short: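 SYBR Green fluorescence (485 ex/535 em) of lysed cultures, incubated overnight at room temperature in the dark, quantifies parasite DNA. Infected erythrocytes at 0.3% parasitemia and 2.5% hematocrit were exposed 72 h; values normalized to DMSO and 0.29 uM artemisinin controls.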
# [4] = qHTS profiling of the MIPE4 collection as inhibitors of Plasmodium falciparum (3D7) proliferation (AID 743344);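 note: scaled between DMSO vehicle wells and 0.29 µM artemisinin as full inhibition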; details: P. falciparum 3D7 in erythrocytes, SYBR Green DNA fluorescence, 72 h; at 28.5 µM (top of the series)
# In short: as §1
# [5] = qHTS profiling of the MIPE4 collection as inhibitors of Plasmodium falciparum (DD2) proliferation (AID 743345); details: P. falciparum Dd2 in erythrocytes, SYBR Green DNA, 72 h; at 28.5 µM (top of the series)
# In short: as §1
# [6] = qHTS profiling of the MIPE4 collection as inhibitors of Plasmodium falciparum (DD2) proliferation (Rep 2) (AID 743346); details: P. falciparum Dd2 in erythrocytes, SYBR Green DNA, 72 h; at 28.5 µM (top of the series)
# In short: as §1
# [7] = target: Cytochrome P450 2C9 (Homo sapiens) (UniProt P11712); experiment: qHTS Assay for Inhibitors and Substrates of Cytochrome P450 2C9 (AID 883; active = well fitted curve in the direction sought with a large enough effect; an effect the other way counts as inactive or inconclusive; note: nearly all actives have a fitted effect of over 60% in size; note: potency is the fitted concentration of half-maximal effect)
# In short: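 Signal: luciferase luminescence reporting luciferin produced by CYP2C9. Conditions: 10nM enzyme, Luciferin-H 100uM at KM, 25mM KPO4, 37C, 60 min NADPH-driven reaction. Reference: 57uM sulphaphenazole as 100% inhibition.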
# Sequence of Cytochrome P450 2C9 (Homo sapiens) (P11712 whole entry, looked up): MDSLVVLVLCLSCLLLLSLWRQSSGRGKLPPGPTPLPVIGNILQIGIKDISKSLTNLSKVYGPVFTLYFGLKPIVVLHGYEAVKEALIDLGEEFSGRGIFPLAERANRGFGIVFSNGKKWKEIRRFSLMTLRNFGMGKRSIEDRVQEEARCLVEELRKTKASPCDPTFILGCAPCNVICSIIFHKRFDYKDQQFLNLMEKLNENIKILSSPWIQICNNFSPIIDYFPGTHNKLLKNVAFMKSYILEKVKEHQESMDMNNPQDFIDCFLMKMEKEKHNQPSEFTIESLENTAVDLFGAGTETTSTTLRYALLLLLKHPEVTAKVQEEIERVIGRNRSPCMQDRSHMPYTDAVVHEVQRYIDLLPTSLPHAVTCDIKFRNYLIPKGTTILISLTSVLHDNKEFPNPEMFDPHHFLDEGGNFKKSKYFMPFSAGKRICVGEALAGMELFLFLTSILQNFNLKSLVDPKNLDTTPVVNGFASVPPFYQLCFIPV
compound,measurement,setting,value
O=C1C(=O)c2ccccc2C(O)=C1C1CCCCC1,remaining parasite growth % (stronger effect = lower value),[1],3.7%
same,"activity, percent of control",[2],4.15%
same,"remaining proliferation (% of control), lower = more inhibition",[3],3.28%
COc1ccc(S(=O)(=O)N(CCO)c2ccccc2CN(C)CC=Cc2ccc(Cl)cc2)cc1,"parasite growth, % of DMSO control",[4],6.17%
same,"parasite growth remaining, % of DMSO control (lower = more inhibition)",[5],26.4%
same,"parasite growth, % of control (lower = inhibition)",[6],18.1%
O=C([C@@H](Cc1ccc(O[S+](=O)([O-])c2ccccn2)cc1)N[S+](=O)([O-])c1cccc2cccnc12)N1CCN(c2ccccc2)CC1,remaining parasite growth % (stronger effect = lower value),[1],-0.32%
same,"activity, percent of control",[2],1.5%
same,"remaining proliferation (% of control), lower = more inhibition",[3],0.71%
O=C([C@H](Cc1ccc(O[S+](=O)([O-])c2ccccn2)cc1)N[S+](=O)([O-])c1cccc2cnccc12)N1CCN(c2ccccc2)CC1,remaining parasite growth % (stronger effect = lower value),[1],-0.962%
same,"activity, percent of control",[2],2.47%
same,"remaining proliferation (% of control), lower = more inhibition",[3],0.0492%
O=C1C[C@@H](O)[C@@H](O)[C@H]2[C@@H]3C(=O)N(Cc4ccccc4)C(=O)[C@@H]3CC[C@H]12,Potency,[7],inactive
O=C([C@@H](Cc1ccc(O[S+](=O)([O-])c2cccc3cccnc23)cc1)N[S+](=O)([O-])c1cccc2cccnc12)N1CCN(c2ccccc2)CC1,remaining parasite growth % (stronger effect = lower value),[1],0.884%
same,"activity, percent of control",[2],3.45%
same,"remaining proliferation (% of control), lower = more inhibition",[3],1.75%
CN([C@@H](Cc1ccc(O[S+](=O)([O-])c2cccc3cnccc23)cc1)C(=O)N1CCN(C(=O)OCc2ccccc2)CC1)[S+](=O)([O-])c1cccc2cnccc12,"parasite growth, % of DMSO control",[4],4.76%
same,"parasite growth remaining, % of DMSO control (lower = more inhibition)",[5],6.72%
same,"parasite growth, % of control (lower = inhibition)",[6],26.8%
CN(C(=O)OC(C)(C)C)[C@@H](Cc1ccc(O[S+](=O)([O-])c2cccc3cnccc23)cc1)C(=O)N1CCN(C(=O)OCc2ccccc2)CC1,"parasite growth, % of DMSO control",[4],5.7%
same,"parasite growth remaining, % of DMSO control (lower = more inhibition)",[5],6.02%
same,"parasite growth, % of control (lower = inhibition)",[6],18.5%
CCN(CC)CCOc1ccc2c(=O)c3ccc(Cl)cc3n(CCN(CC)CC)c2c1,remaining parasite growth % (stronger effect = lower value),[1],-1.28%
same,"activity, percent of control",[2],0.385%
same,"remaining proliferation (% of control), lower = more inhibition",[3],-0.0504%
same,"parasite growth, % of DMSO control",[4],4.98%
same,"parasite growth remaining, % of DMSO control (lower = more inhibition)",[5],6.06%
same,"parasite growth, % of control (lower = inhibition)",[6],27.8%
NCCC[C@H](N)CC(=O)N[C@H]1CNC(=O)[C@H]([C@H]2C[C@H](O)C=C(N)N2)NC(=O)C(=CNC(N)=O)NC(=O)[C@H](CO)NC(=O)[C@H](CO)NC1=O (β3hOrn-[Dap]SS[ΔAla(3-NHCONH2)][X2]; lactam 1-C),"parasite growth, % of DMSO control",[4],96%
same,"parasite growth remaining, % of DMSO control (lower = more inhibition)",[5],96%
same,"parasite growth, % of control (lower = inhibition)",[6],133%
C=CC[C@@H]1C=C[C@H](O/N=C2\c3cc(OC)ccc3O[C@H](c3cccc(OC)c3)[C@H]2O)[C@H](CO)O1,Potency,[7],398 nM (active)
O=C([C@H](Cc1ccc(O[S+](=O)([O-])c2cccnc2)cc1)N[S+](=O)([O-])c1ccccn1)N1CCN(c2ccccc2)CC1,remaining parasite growth % (stronger effect = lower value),[1],6.76%
same,"activity, percent of control",[2],12.3%
same,"remaining proliferation (% of control), lower = more inhibition",[3],2.47%
CS(=O)(=O)c1ccc(-c2cnc(N)c(-c3ccc(C(F)(F)F)nc3)c2)cc1,remaining parasite growth % (stronger effect = lower value),[1],2.16%
same,"activity, percent of control",[2],8.27%
same,"remaining proliferation (% of control), lower = more inhibition",[3],4.13%
CO[C@@]12[C@H](COC(N)=O)C3=C(C(=O)C(C)=C(N)C3=O)N1C[C@H]1N[C@H]12,remaining parasite growth % (stronger effect = lower value),[1],-0.57%
same,"activity, percent of control",[2],0.869%
same,"remaining proliferation (% of control), lower = more inhibition",[3],-0.956%
CC(=O)NCC1CN(c2ccc(N3CCOCC3)c(F)c2)C(=O)O1 (stereo not given),"parasite growth, % of DMSO control",[4],91.2%
same,"parasite growth remaining, % of DMSO control (lower = more inhibition)",[5],94.2%
same,"parasite growth, % of control (lower = inhibition)",[6],75.9%
CC1(C)O[C@@H]2[C@H]3OC(C)(C)O[C@]3(COS(N)(=O)=O)OC[C@H]2O1,"parasite growth, % of DMSO control",[4],103%
same,"parasite growth remaining, % of DMSO control (lower = more inhibition)",[5],93.9%
same,"parasite growth, % of control (lower = inhibition)",[6],101%
C[C@H]1CCN(C(=O)CC#N)C[C@H]1N(C)c1ncnc2[nH]ccc12,"parasite growth, % of DMSO control",[4],69.9%
same,"parasite growth remaining, % of DMSO control (lower = more inhibition)",[5],98.8%
same,"parasite growth, % of control (lower = inhibition)",[6],51.2%
N[C@@H](Cc1ccc(OS(=O)(=O)c2ccccn2)cc1)C(=O)N1CCN(c2ccccc2)CC1,remaining parasite growth % (stronger effect = lower value),[1],98.8%
same,"activity, percent of control",[2],43.6%
same,"remaining proliferation (% of control), lower = more inhibition",[3],67%
O=C([C@H](Cc1ccc(OS(=O)(=O)c2cccc3cnccc23)cc1)NS(=O)(=O)c1cccc2cnccc12)N1CCN(c2ccccc2)CC1,remaining parasite growth % (stronger effect = lower value),[1],-0.827%
same,"activity, percent of control",[2],1.24%
same,"remaining proliferation (% of control), lower = more inhibition",[3],0.712%
CC(C)(C)OC(=O)N[C@@H](Cc1ccc(O[S+](=O)([O-])c2ccccn2)cc1)C(=O)N1CCN(c2ccccc2)CC1,remaining parasite growth % (stronger effect = lower value),[1],5.22%
same,"activity, percent of control",[2],11.4%
same,"remaining proliferation (% of control), lower = more inhibition",[3],2.38%
O=CN(O)CCCP(=O)(O)O,remaining parasite growth % (stronger effect = lower value),[1],11.2%
same,"activity, percent of control",[2],11.8%
same,"remaining proliferation (% of control), lower = more inhibition",[3],14.2%
same,"parasite growth, % of DMSO control",[4],14.4%
same,"parasite growth remaining, % of DMSO control (lower = more inhibition)",[5],19.9%
same,"parasite growth, % of control (lower = inhibition)",[6],17.4%
CC(C)=CCCC(C)=CCNCCNC1C2CC3CC(C2)CC1C3 (stereo not given),"parasite growth, % of DMSO control",[4],4.83%
same,"parasite growth remaining, % of DMSO control (lower = more inhibition)",[5],6.17%
same,"parasite growth, % of control (lower = inhibition)",[6],13.8%
C[C@@H]1Cc2c([nH]c3cc(Cl)c(F)cc23)[C@]2(N1)C(=O)Nc1ccc(Cl)cc12,remaining parasite growth % (stronger effect = lower value),[1],-0.966%
same,"activity, percent of control",[2],0.0887%
same,"remaining proliferation (% of control), lower = more inhibition",[3],-0.181%
COC(=O)[C@H](Cc1ccc(O[S+](=O)([O-])c2cccc3cnccc23)cc1)N[S+](=O)([O-])c1ccc2cnccc2c1,remaining parasite growth % (stronger effect = lower value),[1],13.9%
same,"activity, percent of control",[2],29.2%
same,"remaining proliferation (% of control), lower = more inhibition",[3],6.01%
C[C@]1(COc2ccc(N3CCC(Oc4ccc(OC(F)(F)F)cc4)CC3)cc2)Cn2cc([N+](=O)[O-])nc2O1,"parasite growth, % of DMSO control",[4],81.7%
same,"parasite growth remaining, % of DMSO control (lower = more inhibition)",[5],82%
same,"parasite growth, % of control (lower = inhibition)",[6],90.2%
CC(C)(C)OC(=O)N[C@@H](Cc1ccc(O[S+](=O)([O-])c2cccc3cnccc23)cc1)C(=O)Nc1ccc(-c2ccccc2)cc1,"parasite growth, % of DMSO control",[4],5.81%
same,"parasite growth remaining, % of DMSO control (lower = more inhibition)",[5],8.82%
same,"parasite growth, % of control (lower = inhibition)",[6],13.9%
